Screening results from PubChem BioAssay.
Rows were chosen to be rich in hits. Some 2.8% of all compounds tested hit in one or more screens of this group.
PME-1 inh = PME-1 inhibitors via competitive probe labeling, primary screen, biochemical, fluorescence polarization, FP-Rh probe, HTS. Protein phosphatase methylesterase 1 (Homo sapiens), Q9Y570. recombinant PME-1. inhibition, % at 5.9 µM. 320,000 compounds, 0.53% hits;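 active means inhibition above the campaign mean of all compounds plus 3 SD, cut at about 26% in these data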;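 further: competitive labeling of PME-1 active site by serine hydrolase directed probe; 0% = PME-1 with DMSO and 100% = wells lacking PME-1 enzyme; inhibitors block probe labeling so polarization falls and inhibition rises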
Target sequence (Q9Y570 whole entry, looked up): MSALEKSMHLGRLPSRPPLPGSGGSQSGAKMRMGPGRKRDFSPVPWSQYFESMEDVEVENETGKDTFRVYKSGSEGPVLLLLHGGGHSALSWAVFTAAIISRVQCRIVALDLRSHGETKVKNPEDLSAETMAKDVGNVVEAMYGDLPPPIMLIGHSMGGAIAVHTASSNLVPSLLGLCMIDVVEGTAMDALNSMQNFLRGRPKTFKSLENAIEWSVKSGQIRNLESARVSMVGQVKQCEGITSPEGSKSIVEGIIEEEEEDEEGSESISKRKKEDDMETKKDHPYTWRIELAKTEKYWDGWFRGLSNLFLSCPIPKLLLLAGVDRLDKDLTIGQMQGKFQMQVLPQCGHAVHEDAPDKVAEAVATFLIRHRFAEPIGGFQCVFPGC
Fam108B inh = mouse Fam108B serine hydrolase inhibitors, primary screen, counter-screen for RBBP9 inhibitor project, biochemical, fluorescence polarization. recombinant Fam108B, FP-Rh probe fluorescence polarization. AID 1947, 2009. inhibition, % at 9.51 µM. 300,000 compounds, 0.33% hits;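 active means inhibition above the screen mean inhibition plus 3 SD, computed separately per campaign, cut at about 18% in these data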;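 further: inhibitors lower polarization as less probe binds the enzyme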
PAFAH2 inh = PAFAH2 enzyme inhibitors, primary screen, biochemical, fluorescence polarization, human | Platelet-activating factor acetylhydrolase 2, cytoplasmic (Homo sapiens), Q99487 | recombinant PAFAH2, FP-rhodamine activity probe | inhibition, % at 3.39 µM | 340,000 compounds, 0.99% hits | AID 492956, 2010;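 active means inhibition above the mean over all tested compounds plus 3 SD, cut at about 30% in these data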;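 further: inhibitors block probe labeling of enzyme so polarization drops; 0% = enzyme with DMSO and 100% = wells lacking PAFAH2 protein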
PAFAH1B2 inh = PAFAH1B2 enzyme inhibitors, primary screen, biochemical, fluorescence polarization, human | inhibition, % at 3.39 µM | recombinant PAFAH1B2, FP-rhodamine activity probe | 340,000 compounds, 1.2% hits | AID 492953, 2010 | Platelet-activating factor acetylhydrolase IB subunit alpha2 (Homo sapiens), P68402;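 active means inhibition above the mean of all tested compounds plus 3 SD, cut at about 24% in these data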;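 further: 0% = enzyme with DMSO and 100% = wells lacking PAFAH1B2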
PAFAH1B3 FP inh = PAFAH1B3 enzyme inhibitors, primary screen, biochemical, fluorescence polarization, human | 340,000 compounds, 0.28% hits | Platelet-activating factor acetylhydrolase IB subunit alpha1 (Homo sapiens), Q15102 | AID 492972, 2010 | recombinant PAFAH1B3, FP-rhodamine probe | inhibition, % at 3.39 µM;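 active means inhibition above the screen-wide average of all tested compounds plus 3 SD, cut at about 25% in these data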;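 further: 0% = enzyme with DMSO only and 100% = wells lacking PAFAH1B3 protein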
Target sequence (Q15102 whole entry, looked up): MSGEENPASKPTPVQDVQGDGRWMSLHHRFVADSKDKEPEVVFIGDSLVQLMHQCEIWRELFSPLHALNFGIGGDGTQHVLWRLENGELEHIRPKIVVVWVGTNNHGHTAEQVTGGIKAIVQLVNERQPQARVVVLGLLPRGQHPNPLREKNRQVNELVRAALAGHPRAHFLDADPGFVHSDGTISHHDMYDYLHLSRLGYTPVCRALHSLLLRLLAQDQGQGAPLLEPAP
pPAFAH inh = pPAFAH enzyme inhibitors, primary screen, biochemical, fluorescence polarization, human; recombinant pPAFAH, FP-rhodamine probe fluorescence polarization; inhibition, % at 3.39 µM; 330,000 compounds, 1.5% hits;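 active means inhibition above the mean inhibition across the screen plus 3 SD, cut at about 25% in these data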;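 further: inhibitors block binding of the rhodamine activity-based probe so polarization drops; 0% = enzyme with DMSO and 100% = wells lacking pPAFAH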
PAFAH2 confirm = PAFAH2 enzyme inhibitors, confirmation, biochemical, fluorescence polarization, human; recombinant PAFAH2, FP-rhodamine activity probe; 2,300 compounds, 65% hits; shares compounds with PAFAH2 inh; inhibition, % at 3.39 µM;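 active means mean inhibition over three repeats above a set limit taken from the earlier primary screen, cut at about 30% in these data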;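 further: inhibitor blocks binding of rhodamine activity probe so polarization falls; 0% = enzyme with DMSO and 100% = wells lacking PAFAH2 protein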
Starred values were filed as active, the others as inactive; . = no result given.

SMILES | PME-1 inh | Fam108B inh | PAFAH2 inh | PAFAH1B2 inh | PAFAH1B3 FP inh | pPAFAH inh | PAFAH2 confirm
CC(=O)c1cccc(NC(=O)COC(=O)c2n[nH]c3ccccc23)c1 | -17 | 1 | 47* | 4 | 0 | -8 | 39*
FC(F)(F)c1ccc(CSc2nccn2-c2ccccc2)cc1 | 1 | 4 | -2 | 11 | 2 | 5 | .
O=C(COc1ccccc1[N+](=O)[O-])N/N=C/c1ccc(O)c([N+](=O)[O-])c1 | 1 | -8 | 8 | 4 | -2 | 2 | .
COCCNC(=O)c1ccc(N2CC3CC(C2)c2cccc(=O)n2C3)c(NC(=O)c2cc(OC)cc(OC)c2)c1 (configuration not stated) | 2 | -2 | 4 | -4 | 7 | 4 | .
Cc1ccccc1OCC(=O)NC(C)c1ccccc1 (configuration not stated) | . | . | 0 | 5 | 5 | . | .
COc1ccc(/C=C/C(=O)c2ccc(OC)cc2OC)cc1 | -6 | -2 | -7 | 2 | 3 | -4 | .
Cc1nc(C)c(C(=O)OCC(=O)NCCc2ccc(F)cc2)s1 | . | . | 31* | 5 | -1 | . | 23
Cc1ccc(C)c(S(=O)(=O)N(C)c2ccc(OC(=O)C3CCN(C(=O)Nc4ccccc4)CC3)cc2)c1 | . | . | 32* | -1 | 4 | . | 17
CCOc1ccc(-n2c(C)cc(C(=O)NS(=O)(=O)c3ccc(C)cc3)c2C)cc1 | -4 | -3 | 5 | -4 | 7 | -6 | .
O=C(COC(=O)c1ccccc1)Nc1ccc(Cl)cn1 | -4 | -1 | 46* | 0 | 7 | 2 | 49*
COc1ccc(Cl)cc1Nc1nc(-c2sc(NC(=O)C(C)(C)C)nc2C)cs1 | -2 | 10 | 3 | 2 | 10 | 10 | .
CCN(CC)S(=O)(=O)c1cc(C(=O)OCC(=O)Nc2cccc(C)c2C)ccc1F | 2 | 0 | 24 | 0 | 10 | 23 | .
COc1ccc(C)cc1NC(=O)CCNC(=O)Cn1ccc2ccccc2c1=O | -2 | -1 | -6 | -1 | -4 | 4 | .
CCc1ccc(OCC(=O)Nc2cc(S(=O)(=O)CC)ccc2O)cc1 | -12 | 5 | 23 | 5 | -5 | 11 | .
CS(=O)(=O)c1ccc(C(=O)OCc2nnc(-c3ccccc3)o2)cc1[N+](=O)[O-] | . | . | 16 | -3 | 3 | . | .
Cc1cccc(NC(=O)C(=O)C2C(=O)Nc3ccccc32)c1 (configuration not stated) | -1 | 0 | 36* | 7 | 1 | -2 | 29
O=C(C1CCC(CNc2nc(=S)[nH]c3ccccc23)CC1)N1CCN(c2ccc(F)cc2)CC1 (configuration not stated) | . | . | -2 | -3 | -11 | . | .
Cc1ccsc1C(=O)OCC(=O)Nc1c(Cl)cccc1C(F)(F)F | 1 | 2 | 31* | 4 | 1 | 15 | 30*
O=C(CSc1ccc(F)cc1)Nc1ccc(Br)cc1 | -3 | -7 | 3 | 8 | -2 | -1 | .
COc1cc(OC)c(NS(=O)(=O)c2cccc(C(=O)OCC(=O)NCC3CCCO3)c2)cc1Cl (configuration not stated) | 3 | 2 | 39* | 3 | -2 | 18 | 31*
COc1cccc(NC(=O)COC(=O)c2sccc2C)c1 | . | . | 82* | 2 | 7 | 12 | 82*
O=C(COC(=O)c1cccs1)NCC1CCCCC1 | -1 | 0 | 79* | 3 | 4 | 5 | 82*
O=C(CSc1n[nH]c(-c2ccncc2)n1)Nc1ccccc1C(F)(F)F | 0 | 6 | 8 | 1 | 3 | 5 | .
CCOc1ccc(CNc2ccc3c(c2)ncn3C)cc1 | 5 | 5 | 3 | 2 | 10 | -1 | .
CC(C)Oc1ccc(C(=O)OCC(=O)NC(=O)NC2CCCC2)cc1 | 2 | . | 41* | 1 | 2 | 8 | 34*
SMILES | PME-1 inh | Fam108B inh | PAFAH2 inh | PAFAH1B2 inh | PAFAH1B3 FP inh | pPAFAH inh | PAFAH2 confirm
O=C(COC(=O)c1n[nH]c2ccccc12)NC(=O)NC1CCCCC1 | -22 | -1 | 4 | 2 | 7 | -3 | .
Cc1cccc(C(=O)N2c3ccccc3C(=O)OC2c2ccc3c(c2)OCO3)c1 (configuration not stated) | 4 | 5 | 31* | 4 | 4 | -1 | 34*
CSc1cccc(NC(=O)CSc2ccc(Cl)cc2)c1 | -5 | -8 | 10 | 16 | 10 | 5 | .
CC(C)CCn1cnc2c(oc3nc4c(cc32)CCCC4)c1=O | -2 | 4 | 4 | 7 | 2 | 10 | .
CC/C(=N\Nc1ccccc1[N+](=O)[O-])c1ccc(O)cc1 | 11 | 10 | . | . | . | 8 | .
O=C(Nc1ccccc1)c1ccccc1NS(=O)(=O)c1ccc(Cl)s1 | 6 | 4 | 71* | 20 | 3 | 7 | 75*
O=C(COC(=O)/C=C/c1ccc(Cl)cc1)Nc1ccccc1 | -6 | -1 | 73* | 2 | 8 | 3 | 72*
CCN(CC(=O)Nc1ccc(NC(C)=O)cc1)C(=O)c1cccc(S(=O)(=O)N2CCc3ccccc3C2)c1 | 6 | 3 | -4 | 7 | 7 | -2 | .
O=C(COC(=O)c1ccc(O)cc1O)NC12CC3CC(CC(C3)C1)C2 | -9 | . | 75* | 12 | -2 | 12 | 60*
O=C(NNc1c2ccccc2nc2ccccc12)c1ccccc1Cl | -8 | -6 | -2 | 2 | 9 | 18 | .
O=C(CCCN1C(=O)/C(=C/c2ccccc2)SC1=S)Nc1ccccc1O | -11 | 3 | 2 | 0 | 7 | -3 | .
N/C(=N\OC(=O)c1cccs1)c1cccc(Br)c1 | -1 | 0 | 47* | 6 | -2 | 9 | 42*
O=C(COC(=O)/C=C/c1ccccc1)NC(=O)NC1CCCCC1 | . | . | 35* | 0 | -1 | 9 | 25
O=C(COC(=O)c1ccc2ncsc2c1)Nc1ccc(OC(F)(F)F)cc1 | . | . | 73* | 0 | -1 | -10 | 70*
Cc1ccc(S(=O)(=O)N2CCOCC2)cc1C(=O)Nc1cc(S(=O)(=O)N2CCCCC2)ccc1O | . | . | 30* | 7 | 8 | . | 6
O=C(O)CCC(=O)Nc1ccc(C(=O)OCC(=O)c2ccc(Cl)cc2)cc1 | -1 | -3 | 42* | 4 | 7 | 3 | 28
O=C(COC(=O)/C=C/c1ccccc1)NC1CC1 | 0 | . | 54* | -1 | 8 | 1 | 33*
O=C(COC(=O)c1ccc(O)cc1)Nc1cc(S(=O)(=O)N2CCOCC2)ccc1Cl | 16 | . | 65* | 3 | -2 | 5 | 54*
CC(C)[Si]1(C(C)C)OCC2OC(n3cnc4c(N)ncnc43)C(N)C2O[Si](C(C)C)(C(C)C)O1 (configuration not stated) | . | . | 4 | 2 | 3 | . | .
